Assay [1] addresses Thyrotropin-releasing hormone receptor (Homo sapiens) (UniProt P34981). In words: qHTS assay to identify small molecule agonists of the thyrotropin-releasing hormone receptor (TRHR) signaling pathway (AID 1346891; calls by dose curve;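 also: HEK293 cells expressing TRHR with calcium dye readout; series mostly up to about 58 µM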). Put shortly:
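HEK293/TRHR cells, 1500 per well, 18 h 37 °C; Ca dye 2 h 37 °C; pin-tool compound addition (agonist mode); kinetic fluorescence 3 min, 1 s reads; 15 concentrations, triplicate.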

Assay [2] in a line: Human pregnane X receptor (PXR) small molecule agonists, qHTS cell viability counter screen (AID 1346977). Also: nearly all actives have a fitted effect of over 50% in size. The method, boiled down: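 Fluorescence read-out (CellTiter-Fluor) of viability in PXR-Luc HepG2 cells, multiplexed with the luciferase agonist read. Compounds in DMSO added after 5hr plating; 24hr total exposure at 37C, 5% CO2.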
Assay [3] in a line: Caspase-3/7 induction in HepG2 cells by small molecules, qHTS assay (AID 1346978). Also: nearly all actives have a fitted effect of over 15% in size. The method, boiled down:
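Wild-type HepG2 cells, 2,000/well, settled 5 hr at 37 C and 5% CO2, then compound-treated for 17 hr; caspase-3/7 activity read by luminescent Caspase-Glo 3/7 after 30 min at room temperature.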

Assay [4] is described as follows: Caspase-3/7 induction in CHO-K1 cells by small molecules, qHTS cell viability counter screen (AID 1346979). Also: nearly all actives have a fitted effect of over 35% in size. The method, boiled down:
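CHO-K1 wt, 1,500 cells/well; 5hr pre-incubation 37C/5% CO2; compound pin transfer (DMSO); 16hr exposure; CellTiter-Fluor added, 1hr, fluorescence read.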
In general terms: In qHTS, concentration-response curves come from the screen itself.

Assay [5] in a line: Caspase-3/7 induction in CHO-K1 cells by small molecules, qHTS assay (AID 1346980). Also: nearly all actives have a fitted effect of over 15% in size. Put shortly:
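Wild-type CHO-K1 cells exposed to compounds for 17hr at 37 C, 5% CO2. Caspase-3/7 activity then measured by Caspase-Glo 3/7 luminescence after 30min at room temperature.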

Assay [6] in a line: Caspase-3/7 induction in HepG2 cells by small molecules, qHTS cell viability counter screen (AID 1346981). Also: series mostly up to about 92 µM; nearly all actives have a fitted effect of over 30% in size. Put shortly:
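Fluorescence read-out of live-cell protease activity (CellTiter-Fluor) after 1 hr with reagent. This was measured in the same wells as the caspase-3/7 luminescence, on HepG2 cells exposed to DMSO-dissolved compounds for 16 hr at 37 C.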

The target in assay [7] is Acetylcholinesterase (Homo sapiens) (UniProt P22303). In words: Acetylcholinesterase (AChE) small molecule antagonists: colormetric cell-based qHTS assay (AID 1347395; calls by dose curve; also: nearly all actives have a fitted effect of over 30% in size; also: potency is read from the fitted curve at half-maximal effect). The method, boiled down:
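SH-SY5Y cells; cpd 30 min 37 C; + DTNB/acetylthiocholine, 90 min 37 C; colorimetric thiocholine read; qHTS.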

Assay [8] shares this target. Kind of assay: Acetylcholinesterase (AChE) small molecule antagonists: enzyme-based qHTS assay (AID 1347397; calls by dose curve; also: nearly all actives have a fitted effect of over 55% in size). Conditions: Potency: AChE enzyme activity inhibition; outcome: AChE enzyme activity inhibition. The method, boiled down:
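Colorimetric DTNB read-out of thiocholine released from acetylthiocholine by recombinant human AChE (50 mU/mL as dispensed). Compounds were preincubated 30 min at RT before substrate/DTNB addition, with a 10 min RT reaction.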

The target is the same in assay [9]. In words: Acetylcholinesterase (AChE) small molecule antagonists: fluorescence cell-based qHTS assay (AID 1347398; calls by dose curve; also: nearly all actives have a fitted effect of over 50% in size). The note with it: Potency: AChE activity; outcome: AChE activity. Put shortly: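 SH-SY5Y, 2,000 cells/well, attached overnight; cmpd 30 min 37 C; acetylthiocholine/Thiolite Green cocktail 40 min RT; fluorescence Ex/Em 490/520 nm.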
For assay [10] the target is unchanged. Kind of assay: Acetylcholinesterase (AChE) small molecule antagonists: enzyme-based qHTS assay with human liver microsomes (AID 1347399; calls by dose curve; also: nearly all actives have a fitted effect of over 60% in size). Conditions: Potency: qHTS inhibition; outcome: qHTS inhibition. Put shortly: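 Recombinant human AChE (50 mU/mL in the enzyme mix) and human liver microsomes (0.25 mg/mL final) were preincubated with compound and NADPH (0.25 mg/mL final) for 30 min at 37 C. Acetylthiocholine/DTNB was then added; thiocholine was read colorimetrically after 10 min at room temperature.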

In assay [11] the target is Cytochrome P450 2D6 (Homo sapiens) (UniProt P10635). In words: Cytochrome P450 Family 2 Subfamily D Member 6 (CYP2D6) small molecule antagonists: luciferase reporter qHTS assay (AID 1671196). Also: nearly all actives have a fitted effect of over 50% in size. Also: potency is read from the fitted curve at half-maximal effect. The method, boiled down:
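Luminogenic proluciferin substrate, CYP2D6 enzyme; 10 min RT preincubation with compound, NADPH regeneration system added, 1 h RT. Stop/detection reagent, 20 min RT, luminescence read (RLU). Signal proportional to CYP activity.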
Background: In a reporter assay the amount or activity of a reporter protein is the signal.

Assay [12] has as its target Cytochrome P450 2C19 (Homo sapiens) (UniProt P33261). In words: Cytochrome P450 Family 2 Subfamily C Member 19 (CYP2C19) small molecule antagonists: luciferase reporter qHTS assay (AID 1671197). Also: nearly all actives have a fitted effect of over 65% in size. Also: potency is read from the fitted curve at half-maximal effect. The method, boiled down:
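Enzyme-substrate mix with proluciferin substrate (P450-Glo CYP2C19 system) preincubated with compounds 10 min at room temperature; NADPH regeneration solution added, 37C for 1 h; detection reagent stops reaction, luminescence read after 20 min. Ketoconazole positive control.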

Assay [13] addresses Cytochrome P450 2C9 (Homo sapiens) (UniProt P11712). Kind of assay: Cytochrome P450 Family 2 Subfamily C Member 9 (CYP2C9) small molecule antagonists: luciferase reporter qHTS assay (AID 1671198). Also: nearly all actives have a fitted effect of over 50% in size. Also: potency is read from the fitted curve at half-maximal effect. The method, boiled down:
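P450-Glo proluciferin substrate with CYP2C9 enzyme; 10 min RT preincubation, then NADPH regeneration 1 h at 37C; luciferin detection reagent 20 min RT, luminescence in relative luminescence units.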

Assay [14] has as its target Voltage-gated inwardly rectifying potassium channel KCNH2 (Homo sapiens) (UniProt Q12809). In words: Human Ether-a-go-go-Related Gene (hERG) channel small molecule antagonists: fluorescence cell-based qHTS assay (AID 1671200). The method, boiled down:
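Read-out: thallium influx as a surrogate for potassium, tracked as fluorescence (480 nm ex/540 nm em) every second for 2 min after Stimulus Buffer addition in dye-loaded hERG-U2OS cells.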
In general terms: hERG is a cardiac potassium channel; its block is linked to QT prolongation.

Assay [15] has as its target Cytochrome P450 3A4 (Homo sapiens) (UniProt P08684). In words: Cytochrome P450 Family 3 Subfamily A Member 4 (CYP3A4) small molecule antagonists: luciferase reporter qHTS assay (AID 1671201). Put shortly:
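Luminescent readout (RLU) proportional to CYP3A4 activity, from luciferin generated off a proluciferin substrate. Enzyme–substrate mix plus compound 10 min at room temp, NADPH regeneration 1 h, detection reagent 20 min.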

Assay [16] deals with Nuclear receptor subfamily 1 group I member 2 (Homo sapiens) (UniProt O75469). In words: Human pregnane X receptor (PXR) small molecule agonists, qHTS assay (AID 1346982). Also: nearly all actives have a fitted effect of over 35% in size. The method, boiled down: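 HepG2 PXR-Luc reporter line, 5% charcoal-stripped FBS; 5 hr pre-incubation, compound (DMSO) 24 hr at 37 C/5% CO2; ONE-Glo 30 min RT; luminescence read-out.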
Nuclear receptor subfamily 1 group I member 2 (Homo sapiens), sequence (O75469 whole entry, looked up): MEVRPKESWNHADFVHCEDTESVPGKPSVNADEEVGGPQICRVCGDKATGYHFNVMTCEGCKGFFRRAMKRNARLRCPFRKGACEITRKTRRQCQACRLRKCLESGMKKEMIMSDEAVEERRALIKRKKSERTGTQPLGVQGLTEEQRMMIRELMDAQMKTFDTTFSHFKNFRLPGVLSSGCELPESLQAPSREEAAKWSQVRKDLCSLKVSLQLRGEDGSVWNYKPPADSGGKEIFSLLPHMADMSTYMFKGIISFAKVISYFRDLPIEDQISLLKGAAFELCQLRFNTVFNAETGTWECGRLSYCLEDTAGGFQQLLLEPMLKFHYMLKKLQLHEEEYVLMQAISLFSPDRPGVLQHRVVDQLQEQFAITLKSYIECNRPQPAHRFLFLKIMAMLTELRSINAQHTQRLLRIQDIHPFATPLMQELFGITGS
Assay [17] has as its target Cytochrome P450 1A2 (Homo sapiens) (UniProt P05177). In words: Cytochrome P450 Family 1 Subfamily A Member 2 (CYP1A2) small molecule antagonists: luciferase reporter qHTS assay (AID 1671199). Also: nearly all actives have a fitted effect of over 50% in size. Also: potency is read from the fitted curve at half-maximal effect. The method, boiled down: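 Luminescence readout (relative luminescence units) after luciferin detection reagent, 20 min RT. Preceded by 1 h room-temperature CYP1A2 reaction with NADPH regeneration solution following 10 min compound preincubation with enzyme and proluciferin substrate. Furafylline positive control.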

Assay [18] deals with Nuclear receptor subfamily 1 group I member 2 (Rattus norvegicus) (UniProt Q9R1A7). Kind of assay: Rat pregnane X receptor (rPXR) activation by small molecules, qHTS assay (AID 1346983). Also: nearly all actives have a fitted effect of over 20% in size. Conditions: rPXR luciferase reporter cells, One-Glo luminescence, 24 h; stronger effect = higher value. Put shortly: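 Cell-based rPXR activation assay: rPXR cells, 2,000 per well, rested 5hr at 37 C, then exposed to compounds in DMSO for 24 hr at 37 C. Luciferase activity read by One-Glo luminescence after 30 min at room temperature.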
Nuclear receptor subfamily 1 group I member 2 (Rattus norvegicus), sequence (Q9R1A7 whole entry, looked up): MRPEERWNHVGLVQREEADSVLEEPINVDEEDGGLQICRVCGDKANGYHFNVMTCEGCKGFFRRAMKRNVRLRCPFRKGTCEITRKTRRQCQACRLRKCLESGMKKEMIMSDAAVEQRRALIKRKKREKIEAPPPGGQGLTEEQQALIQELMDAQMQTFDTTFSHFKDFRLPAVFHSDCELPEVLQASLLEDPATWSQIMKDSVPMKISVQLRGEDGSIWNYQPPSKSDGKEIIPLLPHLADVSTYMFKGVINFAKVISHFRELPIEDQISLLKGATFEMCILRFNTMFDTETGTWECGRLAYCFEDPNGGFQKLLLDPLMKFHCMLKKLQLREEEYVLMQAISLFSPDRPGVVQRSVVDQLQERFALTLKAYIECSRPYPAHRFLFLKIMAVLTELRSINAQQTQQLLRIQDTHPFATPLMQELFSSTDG

Assay [19] concerns the target Nuclear receptor subfamily 1 group I member 2 (Homo sapiens) (UniProt O75469). In words: Human pregnane X receptor (PXR) activation by small molecules, qHTS assay (AID 1346985). Also: nearly all actives have a fitted effect of over 40% in size. The method, boiled down: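 DPX-2 cells (HepG2 co-transfected with a PXR response element and a CYP3A4-promoter luciferase construct) were seeded at 2,000 per well, rested 5 hr at 37C, then exposed to DMSO-dissolved compounds for 24 hr. Activation was read as luciferase luminescence.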

Structures are written as SMILES. Values without a mark were called inactive. Results filed as inconclusive are left out. Active and inactive are the calls of the source. Unless noted, calls follow the shape of the dose curve; as a rule, active = well fitted curve in the direction sought with a large enough effect in the repeat runs; inconclusive = weak or mixed curves; inactive = no such curve, though single readings can be large; an effect the other way counts as inactive or inconclusive.
% is scaled to controls: 0 for no effect and ±100 for the full control effect.

Cytochrome P450 2D6 (Homo sapiens), sequence (P10635 whole entry, looked up): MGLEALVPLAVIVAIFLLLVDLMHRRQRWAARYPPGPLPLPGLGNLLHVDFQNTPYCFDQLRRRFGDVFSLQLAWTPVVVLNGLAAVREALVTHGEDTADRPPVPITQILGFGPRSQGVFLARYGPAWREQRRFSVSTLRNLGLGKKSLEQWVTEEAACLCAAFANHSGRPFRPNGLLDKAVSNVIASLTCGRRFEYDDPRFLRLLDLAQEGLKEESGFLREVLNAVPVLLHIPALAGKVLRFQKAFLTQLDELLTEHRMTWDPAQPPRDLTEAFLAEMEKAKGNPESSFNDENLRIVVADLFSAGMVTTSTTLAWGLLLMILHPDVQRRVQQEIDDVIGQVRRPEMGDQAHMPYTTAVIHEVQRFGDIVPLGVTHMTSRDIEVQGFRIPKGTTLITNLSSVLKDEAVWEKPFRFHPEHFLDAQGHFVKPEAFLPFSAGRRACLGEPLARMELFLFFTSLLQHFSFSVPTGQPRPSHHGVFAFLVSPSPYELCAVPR
Cytochrome P450 3A4 (Homo sapiens), sequence (P08684 whole entry, looked up): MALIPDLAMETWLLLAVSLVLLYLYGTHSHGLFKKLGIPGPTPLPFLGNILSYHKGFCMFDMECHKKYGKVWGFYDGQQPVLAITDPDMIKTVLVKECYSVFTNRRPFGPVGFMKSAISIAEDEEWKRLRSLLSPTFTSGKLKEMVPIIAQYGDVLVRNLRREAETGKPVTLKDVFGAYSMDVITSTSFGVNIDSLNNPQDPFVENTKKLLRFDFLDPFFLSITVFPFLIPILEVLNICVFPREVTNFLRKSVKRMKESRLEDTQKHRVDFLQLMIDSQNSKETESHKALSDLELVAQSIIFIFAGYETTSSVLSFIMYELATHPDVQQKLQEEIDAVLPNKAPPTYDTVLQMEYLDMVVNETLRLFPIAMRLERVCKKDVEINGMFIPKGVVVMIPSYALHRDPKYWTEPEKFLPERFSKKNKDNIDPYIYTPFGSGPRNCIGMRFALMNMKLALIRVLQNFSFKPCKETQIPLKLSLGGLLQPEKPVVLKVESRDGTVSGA
Cytochrome P450 2C9 (Homo sapiens), sequence (P11712 whole entry, looked up): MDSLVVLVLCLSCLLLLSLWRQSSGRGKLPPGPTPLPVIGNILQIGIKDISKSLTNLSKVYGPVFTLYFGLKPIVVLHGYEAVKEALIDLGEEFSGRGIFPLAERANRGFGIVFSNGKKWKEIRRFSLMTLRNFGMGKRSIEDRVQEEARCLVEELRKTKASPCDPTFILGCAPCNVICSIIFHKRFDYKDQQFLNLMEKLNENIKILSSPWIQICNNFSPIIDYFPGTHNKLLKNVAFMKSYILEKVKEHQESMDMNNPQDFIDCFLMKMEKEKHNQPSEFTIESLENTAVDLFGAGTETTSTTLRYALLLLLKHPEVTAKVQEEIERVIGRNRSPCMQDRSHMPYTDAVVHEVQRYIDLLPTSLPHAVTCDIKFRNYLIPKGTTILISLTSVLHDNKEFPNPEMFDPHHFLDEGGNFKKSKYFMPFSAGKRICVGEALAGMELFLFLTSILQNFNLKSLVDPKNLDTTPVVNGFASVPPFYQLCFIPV
Thyrotropin-releasing hormone receptor (Homo sapiens), sequence (P34981 whole entry, looked up): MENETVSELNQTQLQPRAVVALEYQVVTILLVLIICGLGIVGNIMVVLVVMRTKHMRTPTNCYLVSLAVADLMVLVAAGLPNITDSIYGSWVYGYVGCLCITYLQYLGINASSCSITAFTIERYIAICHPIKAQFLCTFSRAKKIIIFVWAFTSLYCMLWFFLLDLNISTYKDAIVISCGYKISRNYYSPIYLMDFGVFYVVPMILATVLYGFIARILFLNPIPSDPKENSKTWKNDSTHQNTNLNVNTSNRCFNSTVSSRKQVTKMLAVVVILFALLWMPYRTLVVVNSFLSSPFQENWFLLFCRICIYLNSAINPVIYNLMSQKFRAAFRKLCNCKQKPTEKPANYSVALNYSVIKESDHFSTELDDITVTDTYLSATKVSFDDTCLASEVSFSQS
Acetylcholinesterase (Homo sapiens), sequence (P22303 whole entry, looked up): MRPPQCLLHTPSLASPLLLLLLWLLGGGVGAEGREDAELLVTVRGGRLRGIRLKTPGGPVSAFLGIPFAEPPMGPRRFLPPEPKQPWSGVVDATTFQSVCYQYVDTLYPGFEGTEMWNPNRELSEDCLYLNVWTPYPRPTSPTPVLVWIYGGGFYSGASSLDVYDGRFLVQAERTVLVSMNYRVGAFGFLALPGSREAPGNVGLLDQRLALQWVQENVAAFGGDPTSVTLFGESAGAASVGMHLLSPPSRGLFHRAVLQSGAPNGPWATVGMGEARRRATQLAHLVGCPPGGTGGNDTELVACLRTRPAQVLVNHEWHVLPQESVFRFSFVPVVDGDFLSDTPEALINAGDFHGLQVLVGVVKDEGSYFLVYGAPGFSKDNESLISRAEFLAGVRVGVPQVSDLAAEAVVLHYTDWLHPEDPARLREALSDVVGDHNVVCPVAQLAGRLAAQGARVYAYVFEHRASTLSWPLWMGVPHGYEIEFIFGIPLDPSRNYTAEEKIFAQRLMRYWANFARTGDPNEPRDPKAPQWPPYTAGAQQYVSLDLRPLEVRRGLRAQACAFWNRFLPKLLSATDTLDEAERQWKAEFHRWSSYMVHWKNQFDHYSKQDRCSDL
Cytochrome P450 2C19 (Homo sapiens), sequence (P33261 whole entry, looked up): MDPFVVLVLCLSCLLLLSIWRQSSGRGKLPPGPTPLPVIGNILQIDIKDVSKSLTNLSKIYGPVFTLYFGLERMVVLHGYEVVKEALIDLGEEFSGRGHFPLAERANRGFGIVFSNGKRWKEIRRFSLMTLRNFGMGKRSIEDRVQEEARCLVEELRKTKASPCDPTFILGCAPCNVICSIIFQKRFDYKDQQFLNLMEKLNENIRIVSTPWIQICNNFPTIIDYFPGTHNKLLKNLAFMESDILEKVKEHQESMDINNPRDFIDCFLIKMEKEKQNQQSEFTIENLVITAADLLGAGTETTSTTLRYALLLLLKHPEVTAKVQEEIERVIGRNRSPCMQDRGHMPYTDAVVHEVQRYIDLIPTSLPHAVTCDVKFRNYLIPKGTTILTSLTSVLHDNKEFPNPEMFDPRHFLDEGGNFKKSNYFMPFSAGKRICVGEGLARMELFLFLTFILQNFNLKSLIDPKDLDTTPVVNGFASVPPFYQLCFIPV
Cytochrome P450 1A2 (Homo sapiens), sequence (P05177 whole entry, looked up): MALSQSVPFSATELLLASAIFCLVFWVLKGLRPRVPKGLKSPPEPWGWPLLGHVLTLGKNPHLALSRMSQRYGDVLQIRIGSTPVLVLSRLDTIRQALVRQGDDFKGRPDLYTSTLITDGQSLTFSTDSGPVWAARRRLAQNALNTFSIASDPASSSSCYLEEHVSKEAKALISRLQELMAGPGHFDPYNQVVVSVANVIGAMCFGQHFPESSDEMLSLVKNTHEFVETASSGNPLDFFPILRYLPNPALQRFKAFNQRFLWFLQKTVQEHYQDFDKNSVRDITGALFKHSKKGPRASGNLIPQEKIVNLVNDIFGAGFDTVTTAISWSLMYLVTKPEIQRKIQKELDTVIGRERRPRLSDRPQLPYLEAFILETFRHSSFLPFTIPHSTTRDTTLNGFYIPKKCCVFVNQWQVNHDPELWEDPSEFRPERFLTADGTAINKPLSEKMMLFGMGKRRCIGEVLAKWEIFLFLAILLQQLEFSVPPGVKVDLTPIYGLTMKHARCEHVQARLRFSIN

Turning to `CCN[C@@H](C)Cc1cccc(C(F)(F)F)c1`, the outcome in assay [1], in assay [3] and in assay [5] was inactive. Besides, the Potency result in [2], in assay [4], in [6], in assay [7], in [8] and in assay [9] was “inactive” each time. Moreover, the Potency result in [10], in assay [12], in assay [13], in assay [14] and in assay [15] was “inactive” each time. In addition, the Potency in assay [11] is 2.45 µM (active).

In the case of `CN(C)CCN(C)C`, the molecule was called inactive in assay [1] and in assay [3]. Further, the Potency result in assay [2], in [4], in assay [6], in assay [16], in [7] and in [8] was “inactive” in each case. For the same molecule, the Potency entry in assay [9], in [10], in assay [12], in assay [13], in assay [14] and in assay [15] was “inactive” throughout.

Take `CCC(C)C(C)(COC(N)=O)COC(N)=O` (centres undefined): the molecule was called inactive in assay [1] and in [3]. In addition, the Potency result in assay [2], in assay [4], in assay [6], in assay [16], in [7] and in assay [8] was “inactive” in each case. The Potency result in assay [9], in assay [10], in assay [11], in assay [12], in assay [13] and in assay [17] was “inactive” throughout. The Potency result in assay [14] and in assay [15] was “inactive” throughout.

As to `CC[C@@H](CO)NC(=O)[C@@H]1C=C2c3cccc4[nH]cc(c34)C[C@H]2N(C)C1`, the result in assay [1] and in [3] was inactive. Besides, the Potency entry in assay [2], in [4], in assay [6], in assay [16], in assay [10] and in assay [14] was “inactive” in each case. For the same molecule, the Potency result in assay [15] was “inactive”. For the same molecule, in assay [7], the Potency is 17.4 µM (active).

In the case of `S=C=S`, the result in [1] and in assay [3] was inactive. The Potency entry in assay [2], in [4], in [6], in assay [16], in [19] and in [7] was “inactive” each time. The Potency result in assay [8], in assay [9], in [10], in assay [14] and in assay [15] was “inactive” in each case. Further, in assay [18], the max activation was 3.06%. The values for the Potency in assay [12], in assay [13] and in [17] were 44.3 µM (active), 49.7 µM (active) and 39.5 µM (active), respectively.

For the molecule `c1ccc2c(c1)CCNC2`, the molecule was classed as inactive in assay [1] and in assay [3]. The Potency entry in assay [2], in assay [4], in assay [6], in assay [16], in assay [7] and in [8] was “inactive” in each case. Moreover, the Potency result in assay [9] and in [10] was “inactive” throughout. Besides, the Potency is 57.9 µM (active) in assay [12] and 32.5 µM (active) in [13].

With `CCN[C@@H](C)Cc1ccccc1`, the result in assay [1] and in assay [3] was inactive. The Potency result in assay [2], in assay [4], in assay [6], in [16], in [7] and in assay [8] was “inactive” in each case. Besides, the Potency entry in [9], in [10], in assay [13], in assay [17], in assay [14] and in [15] was “inactive” throughout. In addition, the Potency in [11] is 6.28 µM (active).

These data come from PubChem BioAssay (Tox21).
